A selection: hits, their analogues and other compounds. The true share with any hit is near 3.2%.
USP1 inh = Inhibitors of USP1/UAF1: Primary Screen; 0.23% of 390,000 active; Potency, µM (titrated, usually from 57.1 µM), for the others: top-dose activity change, negative = inhibition, usual class: inhibitors; Ubiquitin carboxyl-terminal hydrolase 1 (Homo sapiens), O94782; recombinant USP1/UAF1, Ub-Rhodamine cleavage fluorescence; AID 743255, 2014; note: potency is the fitted concentration of half-maximal effect; nearly all actives have a fitted effect of over 60% in size
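USP1/UAF1 complex at 1 nM was preincubated with compound for 15 min at room temperature, then Ub-Rho substrate (150nM final) was added. Fluorescence (480/540 nm) was read kinetically, 6 reads every 60 seconds.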
VDR inhibitor = Inhibitors of the vitamin D receptor (VDR): qHTS; Vitamin D3 receptor (Homo sapiens), P11473; VDR-SRC2-3 peptide fluorescence polarization, 2 h; Potency, µM, for the others: max response, negative = inhibition, usual class: inhibitors; 0.93% of 400,000 active; note: potency is the fitted concentration of half-maximal effect
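Measured by FP: displacement of SRC2-3 coactivator peptide from VDR by library compounds, following a two-hour ambient incubation.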
USP2a inh = qHTS Assay for Inhibitors of Ubiquitin-specific Protease USP2a Using CHOP2 as the Reporter | AID 463254, 2010 | 0.01% of 330,000 active | Potency, µM (top dose mostly 38.3 µM), for inactives: top-dose activity change, negative = inhibition, actives largely listed as inhibitors | USP2 core, Ub-CHOP2 coupled fluorogenic reporter, 485/531;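 note: potency is the fitted concentration of half-maximal effect; plate controls were DMSO wells for no effect and full inhibition by NEM control for full effect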
Target sequence (O75604 whole entry, looked up): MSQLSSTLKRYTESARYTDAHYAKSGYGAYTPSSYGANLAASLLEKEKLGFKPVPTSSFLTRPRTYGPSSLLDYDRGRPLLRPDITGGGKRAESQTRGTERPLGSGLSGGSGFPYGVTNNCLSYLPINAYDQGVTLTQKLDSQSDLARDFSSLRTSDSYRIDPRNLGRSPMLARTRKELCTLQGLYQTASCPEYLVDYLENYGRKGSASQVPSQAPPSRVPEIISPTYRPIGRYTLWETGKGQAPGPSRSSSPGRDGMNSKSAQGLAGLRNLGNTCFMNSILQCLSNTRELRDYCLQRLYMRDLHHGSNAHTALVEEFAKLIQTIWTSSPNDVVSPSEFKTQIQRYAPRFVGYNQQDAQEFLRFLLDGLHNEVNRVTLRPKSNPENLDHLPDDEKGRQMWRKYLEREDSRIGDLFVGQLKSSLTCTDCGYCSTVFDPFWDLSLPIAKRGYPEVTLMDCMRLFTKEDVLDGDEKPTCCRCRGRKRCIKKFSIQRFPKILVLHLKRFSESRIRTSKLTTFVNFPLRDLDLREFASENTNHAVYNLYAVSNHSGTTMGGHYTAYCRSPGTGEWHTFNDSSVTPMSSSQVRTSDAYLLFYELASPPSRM
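Cell-free coupled assay: 10nM USP2 core preincubated 30min RT with compound in Tris-HCl pH 8.0/CaCl2/CHAPS buffer, then 25nM Ub-CHOP2 and 25nM reporter substrate; fluorescence (Ex 485/Em 531) read after 60min RT, normalized to NEM inhibition, concentration-response curves fitted.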
FBPA coupling cs = qHTS Assay for Inhibitors of Fructose-1,6-bisphosphate Aldolase from Giardia Lamblia: Coupling assay counterscreen. coupling enzyme system counterscreen, AmpLite Red fluorescence. activity change, negative = inhibition, % at 58.2 µM, hits read low. 0.67% of 290,000 active. AID 2472, 2010; in the data active = activity change below about -30%
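Compounds tested against the coupling enzymes alone at 57.5 uM final; readout was AmpLite Red fluorescence (525/598 nm) after 20 min at RT.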
PLK1 PBD inh = qHTS for Inhibitors of PLK1-PDB (polo-like kinase 1 - polo-box domain): Primary Screen | Serine/threonine-protein kinase PLK1 (Homo sapiens), P53350 | Plk1 PBD binding of FITC phosphopeptide, fluorescence polarization | Potency, µM, without a hit: max response, negative = inhibition, most hits filed as inhibitors | 2.8% of 360,000 active | AID 720504, 2013; note: potency is the fitted concentration of half-maximal effect; series mostly up to about 57 µM; nearly all actives have a fitted effect of over 65% in size
GALK inh = qHTS Assay for Inhibitors of Human Galactokinase (GALK); P51570; Purified GALK, Kinase-Glo residual ATP luminescence; Potency, µM (highest dose often 57.5 µM), for inactives: at the top dose activity change, negative = inhibition, usual class: inhibitors; 0.007% of 270,000 active; AID 1868, 2009; note: potency is the fitted concentration of half-maximal effect
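ATP-depletion format; final 35 uM ATP, 100 uM D-galactose, 5 nM enzyme; pH 8.0 HEPES/Mg2+ buffer; 60 min RT; luminescence read 10 min after detection reagent.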
An asterisk follows results filed as active; ? = inconclusive; . = no result shown. Unless noted, calls come from the whole dose curve; as a rule, active = well fitted curve in the direction sought with a large enough effect; inconclusive = small, poorly fitted or top-dose-only effect, or another doubt; inactive = no such curve, though single readings can be large; an effect the other way counts as inactive or inconclusive. Unless noted, % is set by controls: 0 for no effect and ±100 for the full control effect.

SMILES	USP1 inh	VDR inhibitor	USP2a inh	FBPA coupling cs	PLK1 PBD inh	GALK inh
COc1ccc(NC(=S)Nc2cc(-c3ccccc3)[nH]n2)cc1Cl	-13.3%	-29.6%	-5.0%	0.7	21.2µM*	0.9%
Cc1nc(N2CCOCC2)nc(N2CCCCC2C)c1[N+](=O)[O-] (stereo unspecified)	-15.9%	3.4%	-7.3%	2.7	-6.8%	2.8%
Cc1cc(C)c2c(=O)c(C#N)coc2c1	-19.9%	-0.7%	-1.0%	6.6	16.8µM*	0.6%
Cc1ccc(NC(=S)NNS(=O)(=O)c2ccc3ccccc3c2)cc1Cl	?	-24.2%	-2.6%	0.2	18.9µM*	-3.0%
CCOC(=O)C1(CC2CCCCO2)CCN(C(=O)Nc2cccc(SC)c2)CC1 (stereo unspecified)	-19.8%	-10.4%	-0.7%	1.8	21.2µM*	5.9%
COC(=O)/C(=C/c1c[nH]c2ccccc12)[N+](=O)[O-]	-5.8%	-7.5%	0.1%	-18.5	2.38µM*	-0.7%
O=C(CN1C(=O)NC2(CCCC2)C1=O)Nc1cc(Cl)ccc1N1CCCCC1	-9.3%	17.1%	1.3%	.	0.3%	-6.4%
c1ccc2c(c1)nc1n2CCC1	4.8%	7.9%	.	.	-7.2%	.
O=C(Nc1ccccc1Cl)N1CCN(Cc2ccc3c(c2)OCO3)CC1	0.0%	-11.9%	2.1%	1.8	-12.8%	-1.1%
COc1ccc(N2CC(C(=O)Nc3nnc(SCC(=O)NCC4CCCO4)s3)CC2=O)cc1 (stereo unspecified)	-12.2%	?	.	.	29.9µM*	.
Oc1ccc(/C=N/n2c(C3CCCCC3)n[nH]c2=S)c(O)c1	-11.3%	-18.4%	4.3%	4.1	?	0.7%
CC(=O)Nc1ccc(NC(=O)COc2ccc3c(c2)CCC3)cc1	-4.4%	5.9%	2.3%	0.9	-4.3%	1.5%
O=C(/C=C/c1ccccn1)c1cc(Br)ccc1O	-10.2%	?	0.2%	-0.2	10.6µM*	-0.9%
CCOc1ccc(/C=N/OCC(=O)NCc2ccco2)cc1	-10.7%	?	8.0%	-1.4	15µM*	0.4%
Oc1ccc(CN2CCCc3ccccc32)c2cccnc12	-19.6%	79.4µM*	1.4%	-3.5	?	1.1%
COc1ccc(-c2cc3ccc(O)c(CN4CCOCC4)c3oc2=O)cc1OC	-11.1%	4.2%	.	.	.	.
CCOc1ccccc1NC(=O)C(=O)NCCC1=CCCCC1	-15.3%	-3.1%	5.1%	0.6	26.7µM*	0.3%
CCCCn1c(N)c(N(CC(C)C)C(=O)CC(NC(=O)c2ccccc2Cl)c2ccccc2)c(=O)[nH]c1=O (stereo unspecified)	4.0%	.	.	.	-20.3%	.
COc1cc(Cl)c(CC(=O)c2c[nH]c3ccccc23)cc1OC	-10.6%	-11.3%	3.3%	0.9	-9.3%	2.6%
COc1ccccc1NC(=O)NCCC1=CCCCC1	-18.2%	?	-1.4%	-3.0	23.8µM*	0.2%
COc1ccc(C(c2nnnn2Cc2cccs2)N2CCN(c3ccc(F)cc3)CC2)cc1OC (stereo unspecified)	-23.6%	-27.3%	-2.1%	1.0	21.2µM*	3.6%
Cc1ccc(N=C2C(=O)Nc3ccccc32)cc1C	-1.5%	-11.4%	0.2%	-3.6	-9.9%	1.9%
COc1ccc(N2C(=NC(=O)C3CCCCC3)SC3CS(=O)(=O)CC32)c(OC)c1 (stereo unspecified)	-15.4%	?	3.3%	.	11.9µM*	-7.5%
COC(c1ccccc1)c1nnc(CCC(=O)N(C)CCCC2CCCC2)o1 (stereo unspecified)	-8.6%	-10.8%	-6.5%	3.4	0.5%	10.1%
O=C(O)C1=C(OCc2ccc(F)c(F)c2)C(=O)NCC1	-15.9%	79.4µM*	-0.4%	1.3	26.7µM*	-2.0%
SMILES	USP1 inh	VDR inhibitor	USP2a inh	FBPA coupling cs	PLK1 PBD inh	GALK inh
COc1ccccc1-n1cnnc1SCC(=O)NC1CCCCC1	-19.2%	4.3%	0.2%	.	-12.5%	.
Cc1ccc(NC(=O)c2cc(S(=O)(=O)N3CCCCC3)ccc2N2CCOCC2)cc1	-15.9%	.	.	.	3.0%	.
O=C(Nc1ccc(S(=O)(=O)Nc2nccs2)cc1)c1cc(-c2ccccc2)nc2ccccc12	-18.5%	-17.2%	-9.1%	0.9	?	-2.6%
Cc1sc(NC(=S)NC(=O)c2ccccc2)c(C#N)c1C	-12.3%	-14.5%	.	.	11.9µM*	.
Cc1ccc2sc(C)[n+](CCCS(=O)(=O)[O-])c2c1	-3.3%	-28.4%	-0.1%	4.4	-19.2%	-0.6%
CC(C)NC(=O)c1onc(CSc2ccc(F)cc2)c1C(=O)O	-21.9%	-10.1%	-2.0%	7.7	-5.9%	-1.7%
O=C(CSc1nnc(-c2cccc(S(=O)(=O)N3CCCC3)c2)n1-c1ccccc1)Nc1cccc(C(=O)O)c1	-7.6%	-15.5%	4.0%	6.4	?	-2.0%
FC(F)(F)c1ccc(/C=N/N2CCN(Cc3ccccc3)CC2)cc1	-16.6%	2.7%	2.5%	-2.0	-7.6%	0.1%
O=C1OC(c2ccccc2)/C(=C(/O)c2ccc(Cl)cc2)C1=O (stereo unspecified)	-15.3%	44.7µM*	0.7%	-0.1	-21.9%	-4.7%
COc1ccc(CNC(=O)CNC(c2ccccc2)c2ccccc2)cc1OC	-10.0%	8.0%	-1.1%	1.2	-8.1%	-1.4%
Cc1cc(C)n(CC(=O)Nc2ccccc2)n1	-4.5%	0.2%	-6.5%	0.6	21.2µM*	3.4%
Cc1ccc2nc(-c3cccc(S(=O)(=O)N4CCCC4)c3)cn2c1	-23.9%	1.3%	3.7%	-1.4	-3.4%	9.1%
COc1ccccc1CNc1nc(C)c(C(C)=O)s1	-24.8%	-4.8%	-1.9%	1.0	15µM*	9.6%
O=[N+]([O-])c1ccc(SCCc2ccncc2)cc1	?	?	0.2%	0.8	18.9µM*	0.9%
CC(=O)Nc1ccc(NC(=O)C(C)OC(=O)CNS(=O)(=O)/C=C/c2ccc(C)cc2)cc1 (stereo unspecified)	-0.9%	-19.2%	1.9%	.	-10.7%	.
